# Data as given in the supplement of paper PMC12632987.
# Changes are numbered by the printed parent chain.
# T1: FBXL12, Q9NXK8
# T1 chain: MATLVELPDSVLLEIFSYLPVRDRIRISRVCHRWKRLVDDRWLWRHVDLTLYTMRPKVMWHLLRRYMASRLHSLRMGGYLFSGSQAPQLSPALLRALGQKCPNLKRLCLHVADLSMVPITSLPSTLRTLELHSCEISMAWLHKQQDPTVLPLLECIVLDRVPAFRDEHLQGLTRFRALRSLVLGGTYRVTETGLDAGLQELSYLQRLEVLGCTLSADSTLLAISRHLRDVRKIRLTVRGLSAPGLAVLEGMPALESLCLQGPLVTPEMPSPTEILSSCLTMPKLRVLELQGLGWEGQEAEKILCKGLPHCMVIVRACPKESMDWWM
# B1: GBRAPL2_0_7189 (protein)
# chain: LEERLEAARELSIEEAAEELLRLIREAVEDPSFSLEEIEELARRAVEVLVEIVRRENTEEAEEIAAETADEMREILLEIDPNLAADVETEFYSELLEIEE
# B2: FBXL12_hotspot_69_90 (protein)
# chain: MIEVKASKESVDYVAELMKSALELAKKYLKEGDYENLLKAAEILIGAARAIKEYKPEEAAKLLEELIKVLKEAGTPEAKELAKEAEKVLEEIKKIIKERE
# B3: GBRAPL2_0_7197 (protein)
# chain: YLKEIEEMKKLSPEEAFEKAKELVKKLAEDKTISPEELEKILEAILELAAEIVKKTKEEKMEEKFDELADLAVKAAAKKDPNLAAYIASYAGSLRYEVES
# B4: GBRAPL2_0_7191 (protein)
# chain: YEEELKKISELPIEEFAKRGVELVERAAKDPSLTLEELEELAERVIELLIEKVKEEKTEEAEEIYVEAADRIREILLKIDPNLAADVATEAGAGLYEIES
# B5: GBRAPL2_0_7195 (protein)
# chain: VEEEIERISELPIEEAAEEGVRLVERVVADPSFTDEEKVEVALRVVDILAKKVKEEKTEEAEDIYVEALDEIRKLLLSVGPELANYVYAEGGSELMEIES
# B6: GBRAPL2_0_7206 (protein)
# chain: YEAEIEAAKKLTPEEAFKKLKELVKKLAKDTSLSKEELEKILEAIIDLAYEIYKKEKTEEAEEAFDEIVDLAVEAAAKRDPNLAAYIATYGGSKIMEAES
# B7: FBXL12_hotspot_81_96 (protein)
# chain: ATRELRITLQFTADDTEEEIIRRGRYHLELMYEAAKAGWEIASVTLDEAALEKSLTPERQALARRVTAILQEAAAEFRAARDAPDSVFDAILAEALARLA
# B8: GBRAPL2_0_7192 (protein)
# chain: YEERLEEISKLPIEEFAKEAVRIVEEAAKDPSLSLEELEEIALRAIRLLYEKVKEEKTEEAEDIYVEAADRIREILKKIDPNLAAYVATEAGALLYEWES
# B9: GBRAPL2_0_7188 (protein)
# chain: VEERIKEAEKLSIEEASKKFIEIIKEVVEDPSYSLEEIEEIALRIMKALTKIVKKENTEEAEKIYAETADKIREILSKVDPNIANYIETEAYSELLEIEE
# B10: FBXL12_hotspot_77_91 (protein)
# chain: MKTVTIRVSFPAVPPEEAEALRERALRAMETALEIARGLKAAHPDVKIVIVLRIEGNPEVAREVAERAVREAHELGIEFRDESAPEVRAAAEALLAALAA
# B11: GBRAPL2_0_7204 (protein)
# chain: YLEKIEKAKSLSPKELFEALKKLVKELAKDKSVSPEEKEEILEAIIKLAAERVKETKTEEDEKAFEEIVKEAVKVAEKIDPNLAAYVRTYAGSLLYEIES
# B12: FBXL12_hotspot_78_95 (protein)
# chain: MRVLRIVIPADLPPDPEQRQRGIEYQAQAAIEAVRAGWEVVIEAADTPEAKRAALEILRRTLAETGDPERIRSPEGENAREILARLEAELAAEEAAAAAA
# B13: GBRAPL2_0_7201 (protein)
# chain: YLEEIEKAKKLSPEEAFKKLKELVKKLAEDDSISLEELEEILEKILKLAAEKVKKTKKEEDLEKFEEIVDLATEAAAKRDPLLAAYIDTYGGSLLIEVEE
# B14: GBRAPL2_0_7194 (protein)
# chain: IEERIEELKKLSIEEAVKEGIRLVKEVKEDESFSKEEIVEIAERVAKIVAEKAKEEKTEEALDLAWKFADEVREILKEIDPNDAAYVESEIGSELMEIES
# B15: FBXL12_hotspot_69_87 (protein)
# chain: EFTVIVRDVSVEYALALAEAALERAEEALAAGDREAFLRLARVALAAIENILEEDPERALELAERLAELLERADDPRFEPLLERARELIERARRLLEERR
# B16: GBRAPL2_0_7199 (protein)
# chain: YLEEIEKAKELSPEEAFEKLEKLVKELAEDDSISLEELEEILEAIIELAAEKVKETKREEDLEKFDRIVDLAAEAAAKRDPNLAAYIRTYGGSLLIEVEE
# B17: FBXL12_hotspot_69_88 (protein)
# chain: MIEVRVSESSVEYALELGRAAVEKLEEAVKNGDWETAERLVDLIISIAEAIAELRPEEAIELLERAAKILKKDDSEKAKELLEKVEKKIKELKKKAKELK
# B18: FBXL12_hotspot_109_6 (protein)
# chain: MRVILSALGTEPELAERTFEATVTIAEGLLAAGHEVRVVLVAVEENREVAEAAAARLRALGAEVRLVVEETPEAAREAHERLLAEAEEELDREEEERERA
# B19: GBRAPL2_0_7198 (protein)
# chain: YLERIEKAKELSPEETFKALKEIVKELAEDDSISLEELEEILEKIVELAAEKVKETKKEEDLEKFDEIVDLATEAAAKRDPNLAAYIDTYGGSLLIEVEE
# B20: GBRAPL2_0_7200 (protein)
# chain: B13 chain with K10E, K26E, L46I, K47E, K55E, K58S, E63K, E66D
# B21: FBXL12_hotspot_77_92 (protein)
# chain: MSHLEIVVSQPATPPERREEALARARHTARYAAEIARGAKERQPELRITLVVRSEADPETTRALVRILAETAKELGVELVVEVAPENEAVAREVLAELGL
# B22: GBRAPL2_0_7196 (protein)
# chain: YLERIEKMKKLSPEEAYKEAKKLVEELAKDESISPEELEKILEAILEMMAEFVKKTKKEEMEKKFDEIADLAVEAAAKKDPNLAAYIASYAGSLRVEVES
# B23: GBRAPL2_0_7205 (protein)
# chain: YEEEIEKAKELSPEELFKALKELVKKLKEDDSISLEELEEILLRILELAAEKVKEVKTEEAEEAFDELVELAVEAMKKRDPNMANYIETYGGSLLYEIES
# B24: GBRAPL2_0_7202 (protein)
# chain: YLEEIEKAKELSPEELFKKLKELVEKLAEDDSISPEEKEEILLKIVELAAEKVKETKTEEDEKKFEEIVELAVKVAEKIDPNLAAYIRTHAGSLLYENES
# B25: GBRAPL2_0_7187 (protein)
# chain: YRKEIEEAKKLSIEEAAEKFIKLVKEAVEDPSFSKEEIEELALEIVDTLVEIVKKENTEEAEDIYAETIREIREILEKVDPNLAAYVETEGFSKLLEIEE
# B26: GBRAPL2_0_7193 (protein)
# chain: IEERIEKMKELSIEEAVKEGIEIVEEVMKDPSFTDEEKVEIAERVVDIVAEKAKEEKTEEALDLAVEFARKVREILEKISPEDAAYVETRMGAELMEIES
# B27: FBXL12_hotspot_78_93 (protein)
# chain: MRTLVISIPAFVSPDAAARARGIAYQAAAAIEALRAGWEVVISHADTPEAKRAALTILERAVAETGDEARIRSEEGRGAREILAELRAALAAEDEAAAAA
# B28: FBXL12_hotspot_109_5 (protein)
# chain: MTVLLVARATTPEAARRTGETALAIARGLRAAGHEVIAVIVTLEEAREIAEATAAELRALGAEVRLRTAATPEEVERAYAELRAEALARLDAREAAAAAA
# B29: FBXL12_hotspot_78_94 (protein)
# chain: MRKLVITIPEPVTPDEEARRRGVEYQAQAAIEALKAGWEVVISHADTPEAKRAALEILEKAVAETGDKEKIKSADGKNADEMLAELKAELAEEEARRAAA
# B30: GBRAPL2_0_7190 (protein)
# chain: YEEELEEISKLPIEEFAERGVELVERAVADPSLSLEELEELALRVIRLLYEKVKEEKTEEAEDIYVEAADRIAAILAAVDPRLAAYVATEAGSLLYEWES
# B31: GBRAPL2_0_7203 (protein)
# chain: YLEEIEKAKSLSPEELFKKLKELVKKLAEDKSISPEEKEEILEAIIKLAGEKVKETKTEETEKQFDEIVELAVEVAEKIDPNLAAYIRTLAGSLLYENES
# B32: FBXL12_hotspot_69_89 (protein)
# chain: MIEVRASESSIEYVKELAESALKLAKKALKEKDLETLLKLAEILISAAREIAKYEPEYALELLKELLKLLKEAKTEEAEKAAKEAEKAIKEIKKLIEERK
# Assays:
# [1] = target: GABARAPL2, P60520; test: median log2 fold change of GCK-ALFA target abundance (FLAG IP / Myc IP barcode read proportion) (log2 ratio); each designed protein is fused to an ALFA-tag nanobody in HEK293 cells to bring the named protein to FLAG-tagged glucokinase (GCK); Myc marks an untargeted standard; higher = target protein stabilised (more abundant); settings: target protein: 3xFLAG-MCP-GCK-ALFA reporter; HEK293 landing pad (RPLP)
# In short: (§1)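 Binders fused to an ALFA nanobody were recombined as a library into HEK293 landing-pad cells, which were induced with 2 μg mL^−1 doxycycline and then transfected to express a FLAG-tagged target and a Myc-tagged standard. After 48 h, circular RNA barcodes recovered by anti-FLAG and anti-Myc immunoprecipitation of lysates were reverse transcribed, amplified and sequenced. Each binder's target abundance is the median log2 ratio of FLAG to Myc barcode read proportions, from barcodes present at ≥10^−7 in both replicates, binders carrying ≥3 barcodes per replicate, a 10^−6 pseudocount and pooled replicates.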
# [2] = target: T1, FBXL12, Q9NXK8; test: as above; settings: target protein: 3xFLAG-MCP-GCK-ALFA reporter; HEK293 landing pad (RPLP)
# In short: as §1
# Sequence of GABARAPL2, P60520 (P60520 whole entry, the tested form may be a part): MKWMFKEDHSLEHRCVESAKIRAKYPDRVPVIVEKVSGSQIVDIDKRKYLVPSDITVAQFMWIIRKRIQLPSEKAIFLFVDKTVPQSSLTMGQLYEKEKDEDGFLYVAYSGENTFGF
binder,measurement,setting,value
B1,median log2 fold change,[1],-0.521
B2,median log2 fold change,[2],-0.0708
B3,median log2 fold change,[1],0.245
B4,median log2 fold change,[1],0.23
B5,median log2 fold change,[1],0.163
B6,median log2 fold change,[1],0.12
B7,median log2 fold change,[2],0.19
B8,median log2 fold change,[1],-0.305
B9,median log2 fold change,[1],-0.00159
B10,median log2 fold change,[2],-0.734
B11,median log2 fold change,[1],0.0789
B12,median log2 fold change,[2],-0.49
B13,median log2 fold change,[1],0.0418
B14,median log2 fold change,[1],0.238
B15,median log2 fold change,[2],-0.369
B16,median log2 fold change,[1],0.196
B17,median log2 fold change,[2],-0.107
B18,median log2 fold change,[2],0.11
B19,median log2 fold change,[1],0.104
B20,median log2 fold change,[1],0.104
B21,median log2 fold change,[2],0.051
B22,median log2 fold change,[1],0.192
B23,median log2 fold change,[1],0.126
B24,median log2 fold change,[1],0.0999
B25,median log2 fold change,[1],0.0199
B26,median log2 fold change,[1],0.33
B27,median log2 fold change,[2],-0.726
B28,median log2 fold change,[2],-0.531
B29,median log2 fold change,[2],0.319
B30,median log2 fold change,[1],-0.38
B31,median log2 fold change,[1],0.0798
B32,median log2 fold change,[2],0.238
